From PubChem
Compounds with a hit are over-represented: about 0.9% of the library has one in this group of screens.
MazEF act – increases E. coli MazEF RNase cleavage of RNA; FAM/BHQ RNA-DNA oligo cleavage fluorescence, 5 h; activation, % at 20 µM; AID 504720; 0.32% of 350,000 active; in the data active means activation above about 50%
Target sequence (P0AE70 whole entry, looked up): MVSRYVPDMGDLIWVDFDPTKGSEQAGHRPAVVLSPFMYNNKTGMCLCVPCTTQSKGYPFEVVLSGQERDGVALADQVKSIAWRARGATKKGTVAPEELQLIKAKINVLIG
SARS 3CLpro inh – SARS-CoV 3CLpro protease inhibition. P0C6X7. recombinant SARS-CoV 3CLpro, quenched FRET peptide cleavage. inhibition, % at 6 µM. 0.14% of 290,000 active. AID 1706; in the data active means inhibition above about 12%
Y pestis TopoI – Y. pestis Topo-I inhibition via cleavage products; 0.064% of 360,000 active; activity, % at 10 µM; Y. pestis Topo-I cleavage product accumulation, plate reader; AID 504884; in the data active means activity above about 50%, passing the limit was not always enough
PriA SSB inh – blocks PriA binding to SSB C-terminal tail. 0.6% of 430,000 active. inhibition, % at 33 µM. AlphaScreen SSBct-PriA binding, biotinylated peptide; in the data active means inhibition mostly above about 37%, no sharp cut-off; inactive means mostly below about 20%
Large screens that a line does not name were inactive; ! = a repeat was not active.

O=C(NCCn1ccnc1-c1ncccn1)C1CC(=O)N(c2ccc(F)cc2)C1 (configuration not stated)	PriA SSB inh 116 (no result: MazEF act, SARS 3CLpro inh, Y pestis TopoI)
COc1ccc(-c2ccc(/C=C3\SC(=S)N(C(CCC(=O)O)C(=O)O)C3=O)o2)c([N+](=O)[O-])c1 (configuration not stated)	none (no result: MazEF act, SARS 3CLpro inh, Y pestis TopoI)
O=[N+]([O-])c1cccnc1Sc1ccc(F)cc1	PriA SSB inh 42.4 (no result: SARS 3CLpro inh)
CCc1ccc2nc(SCC(=O)N3CC(=O)Nc4ccccc43)c(C#N)cc2c1	MazEF act 83.2
NC(=O)c1ccccc1NC(=O)c1ncc(-c2ccc(Cl)cc2)o1	none (no result: MazEF act, SARS 3CLpro inh, Y pestis TopoI)
Cc1ccc(C)c(Sc2cc(N3CCC(C(=O)NCCC4=CCCCC4)CC3)ncn2)c1	none (no result: MazEF act, SARS 3CLpro inh, Y pestis TopoI)
S=C(Nc1ccccc1)c1ccccn1	PriA SSB inh 72
O=C(CC1CCCCC1)Nc1ccccc1-c1ccccc1	none
Cc1ccc2nc(SCC(=O)Nc3ccc4sc(C)nc4c3)c(C#N)cc2c1	MazEF act 167.5
Cc1cc(N=Nc2ccc(Cl)cc2)cc(CN2CCCC2)c1O	PriA SSB inh 72.0
COc1ccc(S(=O)(=O)Nc2cccc3c2O[C@H](CN(C)C(=O)NC(C)C)[C@@H](C)CN([C@H](C)CO)C3=O)cc1	PriA SSB inh 99.1 (no result: SARS 3CLpro inh)
COc1ccc(OC)c(-c2c3cc(O)c(=O)cc-3oc3cc(O)c(O)cc23)c1	MazEF act active
COc1ccccc1NC(=O)c1sc(=S)n(-c2cc(C)ccc2C)c1N	PriA SSB inh 48 (no result: MazEF act, SARS 3CLpro inh, Y pestis TopoI)
COc1ccc(NC(=O)N(C)C[C@H]2Oc3c(NS(=O)(=O)c4ccc(OC)cc4)cccc3C(=O)N([C@H](C)CO)C[C@@H]2C)cc1	none (no result: SARS 3CLpro inh)
COC(=O)CN1C(=O)S/C(=C/c2ccc(N3CCCCC3)o2)C1=O	MazEF act 386.0
N#Cc1nc(COc2ccccc2F)oc1NCCc1ccccc1	PriA SSB inh 43.3
O=C(N=c1ccn(-c2nc3ccccc3nc2NS(=O)(=O)c2ccc(Cl)cc2)cc1)c1cccs1	MazEF act 92.2
CCCOc1cc(N(CC)CC)ccc1/C=C(/C#N)c1nc2ccc(C)cc2[nH]1	none
COCCn1c(-c2ccc(-c3ccc([N+](=O)[O-])cc3Br)o2)nc2c1c(=O)[nH]c(=O)n2CC(C)C	MazEF act 98
COc1ccc(C=NNc2cc(N3CCCC3)nc(N3CCCC3)n2)cc1	PriA SSB inh 49 (no result: MazEF act, SARS 3CLpro inh, Y pestis TopoI)
NC(=S)NN=Cc1nccc2c(C(F)(F)C(F)(F)C(F)(F)F)cccc12	none (no result: SARS 3CLpro inh, PriA SSB inh)
O=C(NN=Cc1c(O)ccc2ccccc12)c1ccc[n+](CCO)c1	PriA SSB inh 41 (no result: MazEF act, SARS 3CLpro inh, Y pestis TopoI)
COC(=O)C=c1sc(=C(C#N)C(=O)NCc2ccco2)n(-c2ccccc2)c1=O	none (no result: MazEF act, SARS 3CLpro inh, Y pestis TopoI)
Nc1ccc(-c2cc(-c3ccc(N)cc3)nc(-c3ccccc3)n2)cc1	none
COCCn1c(=O)[nH]c(=O)c2c1nc(-c1ccc(-c3ccc(Cl)cc3[N+](=O)[O-])o1)n2Cc1ccccc1	none
COc1ccc(C(=O)COC(=O)c2c(-c3ccccc3)noc2C)c(OC)c1	MazEF act 67.5 (no result: SARS 3CLpro inh)
O=C(O)c1ccc(N/N=C/C(Br)=C/c2ccccc2)cc1	MazEF act 60.8
c1csc(-c2csc(CN3CCNCC3)n2)c1	none (no result: MazEF act, SARS 3CLpro inh, Y pestis TopoI)
CCOC(=O)C(CC)n1c(Br)nc2c1c(=O)[nH]c(=O)n2C (configuration not stated)	none (no result: MazEF act, SARS 3CLpro inh, Y pestis TopoI)
O=C(CN1CCN(CCN2C(=O)c3cccc4cccc(c34)C2=O)CC1)c1ccc(Cl)cc1	none (no result: MazEF act, Y pestis TopoI, PriA SSB inh)
CCOc1cccc(C2C(C(=O)c3ccc(C)o3)=C(O)C(=O)N2Cc2ccncc2)c1 (configuration not stated)	none
Cc1ccc(O)c(Nc2c3ccccc3nc3ccccc23)c1	PriA SSB inh 61.5
Cn1cncc1C#Cc1ccc2cc(C3(O)CCCCC3)oc(=O)c2c1	MazEF act 76.3 (no result: SARS 3CLpro inh)
Cc1ccc(C2C(C(=O)c3cc4ccccc4o3)=C(O)C(=O)N2c2cc(C)on2)cc1 (configuration not stated)	Y pestis TopoI 85
CC1CC1C(=O)Nc1nc(-c2ccccn2)cs1 (configuration not stated)	PriA SSB inh 60.3
COc1cccc(OC)c1C(=O)NCc1sc2nc(-c3ccc(F)cc3)cn2c1C	none (no result: MazEF act, SARS 3CLpro inh, Y pestis TopoI)
CCc1nnc(NC(=O)CSc2ncnc3scc(-c4ccc(C)cc4)c23)s1	MazEF act 86
CCN1c2ccccc2NC2C1C(C(C)=O)C(=O)N2c1ccc(Cl)cc1 (configuration not stated)	none
c1ccc(-c2cn(C[C@H]3CC[C@H](Cn4cc(-c5ccccn5)nn4)O3)nn2)nc1	PriA SSB inh 109.1
O=S(=O)(N=C(Nc1cccnc1Cl)c1ccccc1)c1ccccc1	none (no result: MazEF act, SARS 3CLpro inh, Y pestis TopoI)
Cc1ccc(CNC(=O)c2ccc(CNS(=O)(=O)c3ccc4c(c3)C(C)(C)C(=O)N4C)cc2)o1	MazEF act 102.1
COC(=O)C(=CNc1cccc2ccccc12)[N+](=O)[O-]	PriA SSB inh 55 (no result: MazEF act, SARS 3CLpro inh, Y pestis TopoI)
O=C(CSc1nnc(Cc2cc(=O)[nH]c(=O)[nH]2)n1-c1ccc(F)cc1)N1CCCc2ccccc21	none (no result: MazEF act, SARS 3CLpro inh, Y pestis TopoI)
COC(=O)C1=C(c2ccccc2OCc2ccccc2)C[C@@H]2CC[C@H]1N2C(=O)NCc1ccc(Cl)cc1	none (no result: SARS 3CLpro inh)
O=c1c2nc(N3CCCC3)sc2c(-c2ccco2)nn1Cc1ccccc1F	none (no result: MazEF act, SARS 3CLpro inh, Y pestis TopoI)
COC(=O)C1=C(c2ccc(F)cc2OCc2ccccc2)C[C@@H]2CC[C@H]1N2C(=O)NCc1ccc(Br)cc1	none (no result: SARS 3CLpro inh)
CCCC(=O)OCC(=O)Nc1ccc(Cl)cc1[N+](=O)[O-]	PriA SSB inh 78.3 (no result: MazEF act, SARS 3CLpro inh, Y pestis TopoI)
O=C(Nc1nc(-c2ccccn2)cs1)C1CC1c1ccccc1C(F)(F)F (configuration not stated)	none (no result: MazEF act, SARS 3CLpro inh, Y pestis TopoI)
CCN1c2ccccc2NC2N=C(OC)C(c3ccccc3)C21 (configuration not stated)	PriA SSB inh 54.2
CN1c2ccccc2C(=O)C(=CNc2ncccn2)S1(=O)=O	none (no result: MazEF act, SARS 3CLpro inh, Y pestis TopoI)
CCC(C)c1ccccc1OCC(O)CN1CCN(CCN2C(=O)c3cccc4cccc(c34)C2=O)CC1 (configuration not stated)	PriA SSB inh 46! (no result: MazEF act, SARS 3CLpro inh, Y pestis TopoI)
Cc1ccc(N2C(=O)C3N=NN(Cc4nc(-c5ccc(OC(C)C)cc5)no4)C3C2=O)cc1Cl (configuration not stated)	none (no result: MazEF act, SARS 3CLpro inh, Y pestis TopoI)
CCC(C)NC(=O)c1ccc(CNS(=O)(=O)c2ccc3c(c2)C(C)(C)C(=O)N3C)cc1 (configuration not stated)	MazEF act 107.0
O=C(Nn1c(Cc2ccccc2)nc2ccccc2c1=O)c1c(O)c2cccc3c2n(c1=O)CCC3	none
CN1C(=O)C(C)(C)c2cc(S(=O)(=O)NCc3ccc(Cl)cc3)ccc21	none
CCOC(=O)N1CCN(C(=O)C2CCCN(c3ccc(-c4ccco4)nn3)C2)CC1 (configuration not stated)	none (no result: MazEF act, SARS 3CLpro inh, Y pestis TopoI)
CC(=O)c1cnc2nc(C(F)(F)F)nn2c1C	MazEF act 80.0
COc1ccc2sc(N(CCN3CCOCC3)C(=O)c3cccc(SC)c3)nc2c1	none (no result: MazEF act, SARS 3CLpro inh, Y pestis TopoI)
O=[N+]([O-])c1ccc(-c2cn3nc(-c4ccccc4)c(-c4ccccc4)nc3n2)cc1	MazEF act 164
O=C1CN(C(=O)CSc2nc3cc(Cl)ccc3c(=O)n2Cc2ccccc2)c2ccccc2N1	Y pestis TopoI 70.8
O=C1c2cccc3cccc(c23)C(=O)N1CCN1CCN(CC(O)COc2ccccc2)CC1 (configuration not stated)	none
CCOc1ccc2c(c1)S/C(=C\c1cccs1)C(=O)N2	MazEF act 77.3
COC(=O)C1=C(c2cccc(OCc3ccccc3)c2)C[C@@H]2CC[C@H]1N2C(=O)NCc1ccc(N(C)C)cc1	PriA SSB inh 55.8 (no result: SARS 3CLpro inh)
Cc1cc(C)cc(N2C(=O)NC(=O)/C(=C\c3cccn3-c3ccc(Cl)cc3)C2=O)c1	none
